Bioassay records deposited in PubChem BioAssay by National Center for Advancing Translational Sciences (NCATS).
PI4K2A inh = qHTS for small molecular inhibitors of PI4K2A; purified PI4K2A, ADP-Glo luminescence, 1 h; hits give low values; activity change, negative = inhibition, % at 76.9 µM; actives 0.13% (n = 420,000); AID 1346378, 2018; in the data active = activity change below about -50%; inconclusive = mostly about -30% to -49%
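PI4K2A activity was measured by ADP-Glo luminescence: enzyme (4 ug/mL stock) and phosphatidylinositol (1.2 mM stock) in Tris pH 7.5/MgCl2/EGTA/Triton X-100 buffer were reacted with ATP (300 microM stock) for one hour at ambient temperature.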
PI5P4K alpha inh = qHTS for Inhibitors of phosphatidylinositol 5-phosphate 4-kinase (PI5P4K). Phosphatidylinositol 5-phosphate 4-kinase type-2 alpha (Homo sapiens), P48426. PI5P4Kalpha enzyme, ADP-Glo luminescence, 60 min; hits give low values. max response, %. actives 1.2% (n = 330,000); active = max response of -50% or lower; inconclusive = between -30% and -50%; inactive = -30% or higher; note: value at the top dose of about 77 µM
Target sequence (P48426 whole entry, looked up): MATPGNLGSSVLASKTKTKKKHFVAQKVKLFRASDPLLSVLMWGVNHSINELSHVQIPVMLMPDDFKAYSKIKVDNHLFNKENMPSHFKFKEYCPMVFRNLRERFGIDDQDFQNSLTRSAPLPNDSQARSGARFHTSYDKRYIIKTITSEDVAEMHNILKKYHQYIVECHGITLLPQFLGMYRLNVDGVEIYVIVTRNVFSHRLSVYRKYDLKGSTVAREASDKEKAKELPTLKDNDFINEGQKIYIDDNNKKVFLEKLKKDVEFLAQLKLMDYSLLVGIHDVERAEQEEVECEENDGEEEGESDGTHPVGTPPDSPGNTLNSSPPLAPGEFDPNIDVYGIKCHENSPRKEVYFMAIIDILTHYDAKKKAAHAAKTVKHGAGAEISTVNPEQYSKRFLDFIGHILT
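Luminescence from ADP-Glo served as readout of PI5P4Kalpha activity in a qHTS format. Reaction: enzyme, substrate, compound, ATP at 5 microM final, 60 min at RT.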
Pin1 inh = qHTS Assay to Find Inhibitors of Pin1; AID 504891, 2011; actives 0.009% (n = 390,000); Potency, µM (titrated, usually from 115 µM), hits mostly inhibitors; Peptidyl-prolyl cis-trans isomerase NIMA-interacting 1 (Homo sapiens), Q13526; Pin1 FP peptide displacement, HiFluor488, 10 min; active = well fitted inhibition curve with a large enough effect in the polarisation, with a control signal flat, not every such curve was filed as active; inconclusive = small, poorly fitted or top-dose-only effect, or effect the other way, or a change in a side signal; inactive = no such curve, though single readings can be large or run the other way; the % refers to the polarisation
Target sequence (Q13526 whole entry, looked up): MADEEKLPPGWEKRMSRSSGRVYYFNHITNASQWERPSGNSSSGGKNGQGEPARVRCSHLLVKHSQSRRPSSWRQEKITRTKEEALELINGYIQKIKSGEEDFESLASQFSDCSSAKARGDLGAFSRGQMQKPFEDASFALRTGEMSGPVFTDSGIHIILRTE
Tb PGK inh = qHTS Assay to Find Inhibitors of Phosphoglycerate Kinase | Phosphoglycerate kinase, glycosomal (Trypanosoma brucei brucei), P07378 | PGK/GAPDH coupled, Kinase-Glo luminescence, 60 min | Potency, µM (highest dose often 57.5 µM), actives largely listed as inhibitors | actives 0.043% (n = 380,000) | AID 602233, 2012; active = well fitted inhibition curve with a large enough effect; inconclusive = small, poorly fitted or top-dose-only effect; inactive = no such curve, though single readings can be large or run the other way; note: nearly all actives have a fitted effect of over 60% in size
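Luminescent ATP detection (Kinase-Glo Plus) follows a 60-minute room-temperature incubation, with wells lacking PGK as controls. Buffer: 100 mM TEA (pH 7.6), 5 mM MgCl2, 0.01% Tween-20. Coupling enzyme GAPDH (100 nM final) supplies unstable 1,3-BPG in-well.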
Each line names hits and unclear results; the compound was inactive in the other large screens; ! = not confirmed by another sample. The full list was thinned out, with hits kept by preference.

COc1cccc(-c2cnc3c(NC=O)cc(-c4cccc(NC(C)=O)c4)cn23)c1	PI5P4K alpha inh -77 (no result: Pin1 inh, Tb PGK inh)
O=C(N/N=C/c1cn(-c2ccccc2)nc1-c1cc2ccccc2o1)c1ccncc1	PI5P4K alpha inh inconclusive
N#CC(c1ccc(Cl)cc1)c1cccc(Cl)n1 (centres undefined)	none
Cn1c(=O)nc2n(-c3ccc(Cl)c(Cl)c3)c3cc(Cl)ccc3cc-2c1=O	none (no result: PI5P4K alpha inh)
CC(=O)c1c(C)n(-c2cccc(C)c2)c2ccc(OC(=O)COc3ccccc3)cc12	none (no result: PI5P4K alpha inh)
O=C1CCC2=C1C(c1ccccc1Cl)N=C(Nc1nc3ccccc3o1)N2 (centres undefined)	none (no result: PI4K2A inh, PI5P4K alpha inh, Tb PGK inh)
Cc1ccc(CNc2ncnc3ccc(-c4c(C)noc4C)cc23)o1	none (no result: PI4K2A inh, PI5P4K alpha inh, Tb PGK inh)
CCOC1=C/C(=C/c2c(N)n3nc(CC(=O)N4CCCCC4)sc3nc2=O)C=CC1=O	PI5P4K alpha inh -66
CC(Oc1ccc(Br)cc1)C(=O)Nc1ccc(S(=O)(=O)N(C)C2CCN(C)CC2)cc1 (centres undefined)	none
N#Cc1c(NC(=O)c2ccccc2Cl)n(Cc2ccccc2)c2nc3ccccc3nc12	PI4K2A inh -50
O=Cc1cccc(OC(=O)/C=C/c2ccco2)c1	PI5P4K alpha inh -98, Tb PGK inh inconclusive (no result: Pin1 inh)
COc1ccc(NS(=O)(=O)c2ccc3c(c2)[C@H]2C=CC[C@H]2[C@@H](c2ccc(C(=O)O)cc2)N3)cc1	PI5P4K alpha inh -65, Tb PGK inh 28µM! (no result: Pin1 inh)
Cc1cccc2c(N=Nc3ccc(S(=O)(=O)Nc4cccc(Cl)c4)cc3[N+](=O)[O-])c(O)[nH]c12	PI5P4K alpha inh -71.2
COc1ccc(N=Cc2cc(Cc3ccccc3Cl)cc([N+](=O)[O-])c2O)cc1OC	PI5P4K alpha inh inconclusive
COC1=CC(=O)c2nc(Cl)ccc2C1=O	PI4K2A inh -57.7 (no result: Pin1 inh, Tb PGK inh)
CC(C(=O)O)N1C(=O)/C(=C/C=C/c2ccco2)SC1=S (centres undefined)	PI4K2A inh inconclusive, PI5P4K alpha inh -101, Tb PGK inh 7.9µM (no result: Pin1 inh)
COc1cc(NC(=O)c2cccnc2SC)cc(OC)c1OC	none
COc1ccc(OC)c(/C=C2\SC(=S)N(NS(=O)(=O)c3ccc(C)cc3)C2=O)c1	PI5P4K alpha inh -67
CN1CCN(c2ccc(Nc3nn4c(=O)c5ccccc5nc4s3)cc2)CC1	none (no result: PI4K2A inh, PI5P4K alpha inh, Tb PGK inh)
CC(C)n1c(SCC(=O)Nc2nncs2)nnc1-c1ccco1	PI5P4K alpha inh -74, Pin1 inh inconclusive
CCOC(=O)C1=C(COC(=O)/C=C/c2ccco2)NC(=O)NC1C (centres undefined)	PI5P4K alpha inh -53.8, Pin1 inh inconclusive, Tb PGK inh inconclusive
COC(=O)CCC(=O)Nc1ccccc1C(=O)Nc1ccccc1	none
O=S(=O)(c1cccc(C(F)(F)F)c1)N1CCN(c2nc(-c3cccs3)nc3cc(Cl)ccc23)CC1	none (no result: PI4K2A inh, PI5P4K alpha inh, Tb PGK inh)
COC(=O)c1ccc(OC(=O)/C=C/c2ccco2)cc1	none
COc1cc(NS(=O)(=O)c2ccc3c(c2)CC(C)N3C(=O)C2CCC2)cc(OC)c1OC (centres undefined)	none (no result: PI4K2A inh, PI5P4K alpha inh, Tb PGK inh)
CCN1C(=O)c2ccccc2C1Nc1ccc(OCCN2CCCCC2)cc1 (centres undefined)	none (no result: PI5P4K alpha inh, Pin1 inh, Tb PGK inh)
COc1ccc(Cl)cc1C(=O)NNC(=O)C1COc2ccccc2O1 (centres undefined)	PI5P4K alpha inh -60
COC1=C/C(=C/c2c(N)n3nc(CC(=O)N4CCCCC4)sc3nc2=O)C=CC1=O	PI5P4K alpha inh -64
O=C(OCC(=O)c1ccc(Cl)s1)c1cnccn1	PI5P4K alpha inh -52
O=C(OC12CCCN(C1)/C(=C/c1ccccc1)C2)C1CCCC1 (centres undefined)	none (no result: PI5P4K alpha inh, Pin1 inh, Tb PGK inh)
CCOC(=O)C1=C(O)/C(=C\c2ccc(CNC(=O)C(=O)Nc3ccccc3)o2)N=C1C	PI5P4K alpha inh -65
Cc1ccc(S(=O)(=O)Nc2ccccc2)cc1[N+](=O)[O-]	none
COc1cccc(OC)c1C(=O)NC(=O)Nc1c(C)cccc1C	none
C=CCC1=C/C(=C\c2c(N)n3nc(CC(=O)N4CCCC4)sc3nc2=O)C=C(OC)C1=O	none
COc1ccc(C(=O)N2CCC(c3nc(-c4ccc(S(=O)(=O)N5CCCC5)cc4)no3)CC2)cc1	none (no result: PI5P4K alpha inh)
Oc1c(Br)cc(C=Nc2ccc3nc(-c4ccccc4)[nH]c3c2)c(O)c1Br	PI5P4K alpha inh -71
CCN(C(=O)C(C)N1C(=O)/C(=C/c2ccco2)SC1=S)C1CCS(=O)(=O)C1 (centres undefined)	PI4K2A inh inconclusive, PI5P4K alpha inh -68, Pin1 inh inconclusive
O=C(COC(=O)c1ccc(NS(=O)(=O)c2cccs2)cc1O)NCc1ccccc1	PI5P4K alpha inh inconclusive
Cc1ccc(S(=O)(=O)Oc2ccc(/C=C3\C(=N)N4N=C(S(C)(=O)=O)SC4=NC3=O)cc2)cc1	PI5P4K alpha inh -57, Pin1 inh inconclusive
N=C1S/C(=C\c2cn[nH]c2-c2ccc(F)cc2)C(=O)N1c1ccccc1F	PI5P4K alpha inh -69.8
O=c1oc2ccccc2cc1-c1csc(NN=C2CCCCC2)n1	Pin1 inh inconclusive (no result: PI5P4K alpha inh, Tb PGK inh)
Cc1ccc(N=Cc2cc(Cc3ccccc3Cl)cc([N+](=O)[O-])c2O)c(O)c1	PI4K2A inh inconclusive, PI5P4K alpha inh -69, Pin1 inh inconclusive, Tb PGK inh inconclusive
O=C(O)C1CSC(c2ccco2)N1 (centres undefined)	PI5P4K alpha inh -80, Tb PGK inh inconclusive (no result: Pin1 inh)
COC(=O)C1=C(C)N(CCCC(=O)O)C(=O)NC1c1ccc([N+](=O)[O-])cc1 (centres undefined)	PI5P4K alpha inh -100.9
CCOC1=C/C(=C/c2c(N)n3nc(S(=O)(=O)CC)sc3nc2=O)C=CC1=O	PI5P4K alpha inh -56
O=C(CCCCn1c(=O)c2ccccc2n(Cc2ccccc2F)c1=O)NCc1ccccc1Cl	none (no result: PI5P4K alpha inh)
Cc1cccc(C)c1NS(=O)(=O)c1ccc2c(c1)[C@H]1C=CC[C@H]1[C@@H](c1ccc(Cl)cc1)N2	none (no result: PI5P4K alpha inh)
Cc1ccc(Cl)cc1N1CCN(C(=O)c2cc3ccc4cccnc4c3[nH]2)CC1	PI4K2A inh -75.6 (no result: PI5P4K alpha inh)
N#Cc1nc(Nc2cc(F)cc(F)c2)c2ncn(CCCO)c2n1	none (no result: PI4K2A inh, PI5P4K alpha inh, Tb PGK inh)
COc1ccc(C(=O)O/N=C(/C)c2cccs2)cc1	PI4K2A inh -92, PI5P4K alpha inh -51, Tb PGK inh inconclusive
COc1ccc(C(=O)O/N=C(\N)c2ccccc2)cc1	PI4K2A inh -67, PI5P4K alpha inh inconclusive, Tb PGK inh inconclusive
Cc1ccc(-c2nnc3ccccc3c2C(=O)Nc2ccc(F)cc2)cc1	none (no result: PI5P4K alpha inh)
